Data from PubChem BioAssay (EPA / NIEHS).
Records with an inconclusive call do not appear. Activity calls are given as the source filed them. Rule for the calls: active = hit-call score of the fitted dose curve at least 0.9, where 1 is the maximum; inconclusive = response in the unintended direction; inactive = score below 0.9.

Experiments:
[1] = biological target: Cellular tumor antigen p53 (Homo sapiens) (UniProt P04637); assay: TOX21_p53_BLA_p4_ratio: Tox21 HCT-116 p53 Agonism Beta-lactamase Assay, Ratio, Phase 4 (AID 2283601)
Procedure, shortened: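 HCT-116 p53 beta-lactamase reporter cells (4000/well) preincubated 5 h, then compound (217-fold dilution of DMSO stock) for 16 h at 37C. CCF4-AM substrate added 2 h at room temperature; 460/530 nm emission ratio fitted upward versus DMSO.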

[2] = Tanguay_ZF_120hpf_MORT_legacy: (Legacy) Oregon State University Tanguay Lab 120 Hour Post-fertilization zebrafish Assay for Mortality (AID 2283633)
Procedure, shortened: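 Mortality endpoint from a multiplexed whole-embryo zebrafish screen. Dechorionated wild-type embryos received compound at 6 hpf and remained under static exposure at 28C until 120 hpf, with death noted as a present/absent call.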

[3] = Tanguay_ZF_120hpf_YSE_legacy: (Legacy) Oregon State University Tanguay Lab 120 Hour Post-fertilization zebrafish Assay for Yolk Sac Edema (AID 2283634);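 for AC50: actives raise the incidence of yolk sac edema above the DMSO baseline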
Procedure, shortened: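 Readout: presence or absence of yolk sac edema at 120 hpf, fitted upward against DMSO controls. Exposure ran statically from 6 hpf in dechorionated embryos kept at 28C.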

[4] = Tanguay_ZF_120hpf_SNOU_legacy: (Legacy) Oregon State University Tanguay Lab 120 Hour Post-fertilization zebrafish Assay for Snout Malformation (AID 2283637)
Procedure, shortened: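 Dechorionated tropical 5D wild-type zebrafish embryos exposed statically from 6 to 120 hpf at 28C, one per well, in 0.64% DMSO. Snout malformation scored as present/absent by brightfield at 120 hpf; dead embryos not scored.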

[5] = Tanguay_ZF_120hpf_JAW_legacy: (Legacy) Oregon State University Tanguay Lab 120 Hour Post-fertilization zebrafish Assay for Jaw Malformation (AID 2283638);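 for AC50: active means more embryos with jaw malformation than DMSO controls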
Procedure, shortened: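 Static waterborne exposure of dechorionated wild-type (Tropical 5D) zebrafish from 6 to 120 hpf at 28C, 0.64% DMSO vehicle; 5uM trimethyltin chloride served as positive control. Jaw morphology recorded as binary at 120 hpf.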

[6] = Tanguay_ZF_120hpf_PE_legacy: (Legacy) Oregon State University Tanguay Lab 120 Hour Post-fertilization zebrafish Assay for Pericardial Edema (AID 2283640);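 for AC50: potency for increased incidence of pericardial edema versus DMSO baseline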
Procedure, shortened: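 Read-out is the presence or absence of pericardial edema at 120 hpf under brightfield, with gain of signal fitted against DMSO controls. Larvae (5D wild-type) were statically exposed at 28C with 0.64% final DMSO.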

[7] = Tanguay_ZF_120hpf_BRAI_legacy: (Legacy) Oregon State University Tanguay Lab 120 Hour Post-fertilization zebrafish Assay for Brain Malformation (AID 2283641)
Procedure, shortened: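 Brain malformation in Tropical 5D zebrafish was recorded as a binary endpoint after static compound exposure from early development to 120 hpf at 28C. Activity was analysed against DMSO as negative control.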

[8] = Tanguay_ZF_120hpf_AXIS_legacy: (Legacy) Oregon State University Tanguay Lab 120 Hour Post-fertilization zebrafish Assay for Body Axis Malformation (AID 2283635)
Procedure, shortened: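 Static 6–120 hpf chemical exposure of dechorionated wild-type 5D zebrafish, one per well at 28C; morphology endpoint scored binary at 120 hpf relative to DMSO control.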

[9] = Tanguay_ZF_120hpf_OTIC_legacy: (Legacy) Oregon State University Tanguay Lab 120 Hour Post-fertilization zebrafish Assay for Otic Vesicle Malformation (AID 2283639)
Procedure, shortened: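 Otic vesicle malformation is read as a yes/no morphology call at 120 hpf. Exposure is static at 28C with 0.64% (vol/vol) DMSO; embryos that die are excluded from non-mortality endpoints.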

[10] = Tanguay_ZF_120hpf_EYE_legacy: (Legacy) Oregon State University Tanguay Lab 120 Hour Post-fertilization zebrafish Assay for Eye Malformation (AID 2283636);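 note: binary presence or absence of eye malformation scored by brightfield in 120 hpf larvae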
Procedure, shortened: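 Dechorionated Tropical 5D zebrafish embryos, one per well from 6 hpf, static exposure to 120 hpf at 28C, 0.64% DMSO. Eye malformation scored present/absent by brightfield; dead embryos not scored.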

Chain of Cellular tumor antigen p53 (Homo sapiens) (P04637 whole entry, looked up): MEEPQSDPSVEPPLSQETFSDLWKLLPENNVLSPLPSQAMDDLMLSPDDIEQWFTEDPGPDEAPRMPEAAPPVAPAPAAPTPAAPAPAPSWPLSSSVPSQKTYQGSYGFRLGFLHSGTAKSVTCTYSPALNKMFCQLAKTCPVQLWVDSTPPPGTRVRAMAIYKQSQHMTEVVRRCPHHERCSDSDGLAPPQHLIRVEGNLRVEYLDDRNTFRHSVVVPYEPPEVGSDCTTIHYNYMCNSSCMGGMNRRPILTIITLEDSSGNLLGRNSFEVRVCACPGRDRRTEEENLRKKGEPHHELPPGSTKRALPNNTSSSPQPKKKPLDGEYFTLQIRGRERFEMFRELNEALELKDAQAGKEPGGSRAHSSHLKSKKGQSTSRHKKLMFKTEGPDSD

For `CCOc1nc(C(Cl)(Cl)Cl)ns1`, the outcome [1] was “inactive”, the outcome [2] was “inactive” and the outcome [3] was “inactive”. For the same molecule, the outcome [4] was “inactive”, the outcome [5] was “inactive” and the outcome [6] was “inactive”. The outcome [7] was “inactive”.
For `O=C(O)c1c(Cl)ccc2cc(Cl)cnc12`, the outcome [2] was “inactive”, the outcome [3] was “inactive” and the outcome [8] was “inactive”. The outcome [4] was “inactive”, the outcome [5] was “inactive” and the outcome [9] was “inactive”. The outcome [6] was “inactive”.
With `O=c1n(Cl)c(=O)n(Cl)c(=O)n1Cl` the outcome [1] was “inactive”, the outcome [2] was “inactive” and the outcome [3] was “inactive”. The outcome [5] was “inactive”, the outcome [9] was “inactive” and the outcome [6] was “inactive”. For the same molecule, the outcome [7] was “inactive”.
With `CCNC(=O)NC(=O)C(C#N)=NOC` the AC50 [3] was 37.8 µM (active), the AC50 [4] was 24.5 µM (active) and the AC50 [5] was 19.6 µM (active). For the same molecule, the outcome [9] was “inactive”, the AC50 [6] was 47 µM (active) and the outcome [7] was “inactive”.
In the case of `Cc1cnc(C2=NC(C)(C(C)C)C(=O)N2)c(C(=O)O)c1` (centres undefined), the outcome [2] is reported as “inactive”, the outcome [3] is reported as “inactive” and the outcome [4] is reported as “inactive”. For the same molecule, the outcome [5] was “inactive”, the outcome [9] was “inactive” and the outcome [6] was “inactive”. The outcome [7] was “inactive”.
In the case of `CC1(C)CON(Cc2ccccc2Cl)C1=O`, the outcome [2] is reported as “inactive”, the outcome [3] is reported as “inactive” and the outcome [4] is reported as “inactive”. For the same molecule, the outcome [5] was “inactive”, the outcome [9] was “inactive” and the outcome [6] was “inactive”. For the same molecule, the outcome [7] was “inactive”.
With `Clc1cccc(C(Cl)(Cl)Cl)n1` the outcome [2] was “inactive”, the outcome [3] was “inactive” and the outcome [10] was “inactive”. The outcome [4] was “inactive”, the outcome [5] was “inactive” and the outcome [9] was “inactive”. The outcome [7] was “inactive”.
With `CC(C)(C)C(=O)C(Oc1ccc(Cl)cc1)n1cncn1` (centres undefined) the AC50 [3] was 36.8 µM (active), the AC50 [4] was 34.8 µM (active) and the outcome [5] was “inactive”. The AC50 [6] was 37.5 µM (active) and the outcome [7] was “inactive”.
For `COc1cc(Cl)c(OC)cc1Cl`, the outcome [2] was “inactive”, the outcome [3] was “inactive” and the outcome [8] was “inactive”. The outcome [4] was “inactive”, the outcome [5] was “inactive” and the outcome [9] was “inactive”. The outcome [6] was “inactive” and the outcome [7] was “inactive”.
With `Clc1nc(Cl)nc(Nc2ccccc2Cl)n1` the outcome [1] was “inactive”, the outcome [2] was “inactive” and the outcome [3] was “inactive”. The outcome [5] was “inactive” and the outcome [6] was “inactive”.
With `CC1(C)CCC(=Cc2ccc(Cl)cc2)C1(O)Cn1cncn1` (centres undefined) the outcome [1] was “inactive”, the outcome [2] was “inactive” and the outcome [3] was “inactive”. For the same molecule, the outcome [5] was “inactive”, the outcome [9] was “inactive” and the outcome [6] was “inactive”. For the same molecule, the outcome [7] was “inactive”.
With `CCOc1cc(C(C)(C)C)ccc1C1COC(c2c(F)cccc2F)=N1` (centres undefined) the outcome [2] was “inactive”, the outcome [3] was “inactive” and the outcome [8] was “inactive”. The outcome [4] was “inactive”, the outcome [5] was “inactive” and the outcome [6] was “inactive”. The outcome [7] was “inactive”.
With `CS(=O)(=O)c1cc(C(F)(F)F)ccc1C(=O)c1cnoc1C1CC1` the outcome [2] was “inactive”, the outcome [3] was “inactive” and the outcome [10] was “inactive”. The outcome [4] was “inactive”, the outcome [5] was “inactive” and the outcome [9] was “inactive”. For the same molecule, the outcome [6] was “inactive”.
With `Cc1cc(C)nc(Nc2ccccc2)n1` the outcome [2] was “inactive”, the outcome [3] was “inactive” and the outcome [10] was “inactive”. For the same molecule, the outcome [4] was “inactive”, the outcome [5] was “inactive” and the outcome [9] was “inactive”. The outcome [6] was “inactive” and the outcome [7] was “inactive”.
In the case of `Nc1c(Cl)c(F)nc(OCC(=O)O)c1Cl`, the outcome [2] is reported as “inactive”, the outcome [3] is reported as “inactive” and the outcome [10] is reported as “inactive”. The outcome [4] was “inactive”, the outcome [5] was “inactive” and the outcome [9] was “inactive”. The outcome [6] was “inactive”.
In the case of `Nc1c(Cl)c(Cl)nc(C(=O)O)c1Cl`, the outcome [1] is reported as “inactive”, the outcome [2] is reported as “inactive” and the outcome [5] is reported as “inactive”. The outcome [9] was “inactive”, the outcome [6] was “inactive” and the outcome [7] was “inactive”.
For `CCOc1nc(F)cc2nc(S(=O)(=O)Nc3c(Cl)cccc3Cl)nn12`, the outcome [1] was “inactive”, the outcome [2] was “inactive” and the outcome [4] was “inactive”. The outcome [5] was “inactive”, the outcome [9] was “inactive” and the outcome [6] was “inactive”. The outcome [7] was “inactive”.
With `CSC(=O)c1c(C(F)F)nc(C(F)(F)F)c(C(=O)SC)c1CC(C)C` the outcome [2] was “inactive”, the outcome [3] was “inactive” and the outcome [4] was “inactive”. For the same molecule, the outcome [5] was “inactive”, the outcome [9] was “inactive” and the outcome [6] was “inactive”. The outcome [7] was “inactive”.
For `Cn1c(-c2ccccc2)cc(-c2ccccc2)[n+]1C`, the outcome [1] was “inactive”, the outcome [2] was “inactive” and the outcome [3] was “inactive”. The outcome [4] was “inactive”, the outcome [5] was “inactive” and the outcome [9] was “inactive”. The outcome [6] was “inactive” and the outcome [7] was “inactive”.
For `CCSC(=O)N1CCCCCC1`, the outcome [2] was “inactive”, the outcome [3] was “inactive” and the outcome [10] was “inactive”. For the same molecule, the outcome [4] was “inactive”, the outcome [5] was “inactive” and the outcome [9] was “inactive”. The outcome [7] was “inactive”.
For `O=P(O)(O)CCCl`, the outcome [1] was “inactive”, the outcome [2] was “inactive” and the outcome [3] was “inactive”. For the same molecule, the outcome [4] was “inactive”, the outcome [9] was “inactive” and the outcome [6] was “inactive”. For the same molecule, the outcome [7] was “inactive”.
